{"source": "PubChem BioAssay (NCATS)", "key": {"[1]": {"test": "Quantitative High-Throughput drug screen in 47 multiple myeloma cell lines against the NCATS MIPE library collection: Delta47_JCRB cell viability assay (AID 1918925; further: nearly all actives have a fitted effect of over 45% in size)", "in_short": "(§1)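 qHTS of the MIPE 4.0 collection: 500 myeloma cells/well, 48 h drug exposure at 37C in 5% CO2, then CellTiter-Glo for 5 min at room temperature before luminescence reading.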"}, "[2]": {"test": "Quantitative High-Throughput drug screen in 47 multiple myeloma cell lines against the NCATS MIPE library collection: ARP1_JJKsccF8 cell viability assay (AID 1918928)", "in_short": "(§2)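 500 cells/well; MIPE 4.0 library pinned in; 48 h, 37 °C, 5% CO2; CellTiter-Glo ATP luminescence. Controls: DMSO = 100% viability, medium only = 0%.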"}, "[3]": {"test": "Quantitative High-Throughput drug screen in 47 multiple myeloma cell lines against the NCATS MIPE library collection: FR4_PLB cell viability assay (AID 1918924)", "in_short": "(§3)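 Relative luminescence from CellTiter-Glo served as the viability signal, referenced to DMSO-treated (100%) and cell-free medium (0%) controls. Treatment lasted 48 hours at 37C with 500 cells per well.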"}, "[4]": {"test": "Quantitative High-Throughput drug screen in 47 multiple myeloma cell lines against the NCATS MIPE library collection: EJM_DSMZ cell viability assay (AID 1918926)", "in_short": "as §1"}, "[5]": {"test": "Quantitative High-Throughput drug screen in 47 multiple myeloma cell lines against the NCATS MIPE library collection: AMO1_DSMZ cell viability assay (AID 1918927)", "in_short": "as §1"}, "[6]": {"test": "Quantitative High-Throughput drug screen in 47 multiple myeloma cell lines against the NCATS MIPE library collection: ARD_JJKsccE7 cell viability assay (AID 1918929)", "in_short": "as §1"}, "[7]": {"test": "Quantitative High-Throughput drug screen in 47 multiple myeloma cell lines against the NCATS MIPE library collection: KMM1_JCRB cell viability assay (AID 1918960)", "in_short": "as §2"}, "[8]": {"test": "Quantitative High-Throughput drug screen in 47 multiple myeloma cell lines against the NCATS MIPE library collection: Karpas620_DSMZ cell viability assay (AID 1918959)", "in_short": "as §3"}}, "note": "Records with an inconclusive call do not appear. Active and inactive are the calls of the source. The call rests on the fitted dose curve; in most records, active means well fitted cell-killing curve with a large enough effect; inconclusive means small, poorly fitted or top-dose-only effect, or effect the other way; inactive means no such curve, though single readings can be large or run the other way. Potency means the concentration at half of the fitted maximal effect."}
{"smiles": "Nc1ccc(C(=O)c2cc3c(ccc4ccccc43)[nH]2)cc1", "values": [{"measurement": "Potency", "setting": "[1]", "result": "1.87 µM (active)"}, {"measurement": "Potency", "setting": "[2]", "result": "2.96 µM (active)"}]}
{"smiles": "CCCCN1CCC(CNC(=O)c2c3n(c4ccccc24)CCCO3)CC1", "values": [{"measurement": "Potency", "setting": "[3]", "result": "11.8 µM (active)"}, {"measurement": "Potency", "setting": "[1]", "result": "6.62 µM (active)"}, {"measurement": "Potency", "setting": "[4]", "result": "1.48 µM (active)"}, {"measurement": "Potency", "setting": "[5]", "result": "13.2 µM (active)"}, {"measurement": "Potency", "setting": "[2]", "result": "20.9 µM (active)"}, {"measurement": "Potency", "setting": "[6]", "result": "16.6 µM (active)"}]}
{"smiles": "CC(C)=CCCC(C)=CCCC(C)=CCSc1ccccc1C(=O)O", "values": [{"measurement": "Potency", "setting": "[3]", "result": "1.18 µM (active)"}, {"measurement": "Potency", "setting": "[1]", "result": "2.35 µM (active)"}, {"measurement": "Potency", "setting": "[5]", "result": "4.18 µM (active)"}, {"measurement": "Potency", "setting": "[2]", "result": "1.18 µM (active)"}, {"measurement": "Potency", "setting": "[7]", "result": "0.187 µM (active)"}]}
{"smiles": "Nc1ccc(S(=O)(=O)Nc2ncccn2)cc1", "values": [{"measurement": "Potency", "setting": "[4]", "result": "inactive"}, {"measurement": "Potency", "setting": "[5]", "result": "inactive"}, {"measurement": "Potency", "setting": "[6]", "result": "inactive"}, {"measurement": "Potency", "setting": "[8]", "result": "inactive"}]}
{"smiles": "C=C1C(=CC=C2CCCC3(C)[C@@H]([C@H](C)C=CC=CC(O)(CC)CC)CC[C@@H]23)C[C@@H](O)C[C@@H]1O", "note": "(stereo partly specified)", "values": [{"measurement": "Potency", "setting": "[2]", "result": "20.9 µM (active)"}, {"measurement": "Potency", "setting": "[6]", "result": "16.6 µM (active)"}, {"measurement": "Potency", "setting": "[8]", "result": "20.9 µM (active)"}, {"measurement": "Potency", "setting": "[7]", "result": "20.9 µM (active)"}]}
